The entries come from a sample that favours hits as a whole.
HT1080NT lethal – kills 2HG-producing HT-1080-NT fibrosarcoma cells. HT-1080-NT fibrosarcoma viability, CellTiter-Glo ATP luminescence, 48 h. Potency, µM (top dose mostly 46.1 µM), hits mostly cytotoxic. 360,000 tested, 1.6% active. AID 686970;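 further: NT is the 2HG producing partner of a matched IDH1 knockdown line; nearly all actives have a fitted effect of over 55% in size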
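HT-1080-NT; 750 cells/well; 5% FBS RPMI; 48 h compound, 37 degrees C; CellTiter-Glo luminescence; curve fitting and curve-class assignment.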
ALOX12 inh – blocks human arachidonate 12S-lipoxygenase | 580,000 tested, 1.1% active | purified 12hLO, xylenol orange hydroperoxide absorbance | P18054 | Potency, µM (titrated, usually from 108 µM), most hits filed as inhibitors
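Purified human 12hLO (150 nM final) in 25 mM Hepes, 0.01% Triton X-100, pH 7.0 was preincubated 15 min at room temperature with compound. Then 40 uM arachidonic acid was added, 30 min. Hydroperoxide was read by Fe-XO absorbance ratio 573/405 nm.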
IL1B secr inh – inhibitors of inflammasome signaling (IL-1 beta secretion); activity change, % at 57.5 µM; AID 743279; THP-1 LPS/ATP IL-1B secretion, AlphaLISA, 16 h; active compounds read low; 360,000 tested, 4.7% active; in the data active means activity change below about -50%; inconclusive means mostly about -30% to -49%
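Secreted IL-1B measured by AlphaLISA bead assay after 16 h compound exposure of THP-1 cells; compounds (final up to 57.5 uM) added 1 h before LPS (250 ng/mL) and ATP (1.25 mM) stimulation; lower signal means less secretion.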
HT1080 IDH1KD tx – HT-1080 IDH1 knockdown cell toxicity (counter line) | 360,000 tested, 2% active | Potency, µM (top dose mostly 46.1 µM), actives largely listed as cytotoxic | HT-1080 IDH1 knockdown viability, ATP luminescence, 48 h
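After a 2 h attachment period, IDH1KD HT-1080 cells took pin-transferred compound for 48 h at 37 °C; ATP-based luminescence after 10 min room-temperature reagent incubation reported viability.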
TDP1 cell CPT – growth inhibition of DT40 Tdp1-/-;hTDP1 cells with camptothecin (screen for TDP1 inhibitors); chicken DT40 Tdp1-/-;hTDP1 cells + 20 nM CPT, ATP luminescence, 48 h; Potency, µM (highest dose often 46.2 µM), hits mostly inhibitors; 420,000 tested, 12% active; AID 686979; further: nearly all actives have a fitted effect of over 55% in size
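Cell growth measured by CellTiter-Glo luminescence after a minimum 48 h, 37 C compound exposure with 20 nM CPT in Tdp1-knockout DT40 cells stably expressing hTDP1, seeded 400/well; qHTS titration format.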
DT40 TDP1 no CPT – qHTS for Inhibitors of human tyrosyl-DNA phosphodiesterase 1 (TDP1): qHTS in cells in absence of CPT; DT40 Tdp1-/- hTDP1 cells, no CPT, ATP luminescence, 48 h; Potency, µM (doses to about 46.2 µM), hits mostly inhibitors; 420,000 tested, 15% active; AID 686978, 2013; further: nearly all actives have a fitted effect of over 55% in size
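Chicken DT40 Tdp1-/- cells complemented with human TDP1, screened without camptothecin (DMSO vehicle only), 400 cells/well. Compounds pin-transferred, cells incubated at 37 °C for at least 48 hr. Growth read as ATP-dependent luminescence (CellTiter-Glo, 30 min at RT).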
Numbers stand for hits; [ ] = another dose, or the depositor's remark. Unless noted, the call rests on the fitted dose curve; in most records, active means well fitted curve in the direction sought with a large enough effect; inconclusive means small, poorly fitted or top-dose-only effect, or another doubt; inactive means no such curve, though single readings can be large; an effect the other way counts as inactive or inconclusive.

`CN1C(C(=O)c2ccccc2)=C(OC(=O)c2ccc(Br)cc2)c2ccccc2S1(=O)=O` gave ALOX12 inh inactive, TDP1 cell CPT inconclusive and DT40 TDP1 no CPT 21µM.
For Cc1ccc(NS(=O)(=O)c2cc(NC(=O)C(C)Oc3ccccc3)ccc2C)c(C)c1 (centres undefined) the results were HT1080NT lethal inactive, ALOX12 inh inactive, IL1B secr inh inactive, HT1080 IDH1KD tx inconclusive, TDP1 cell CPT inconclusive and DT40 TDP1 no CPT 23µM.
Screening Cc1ccc(SC[C@H](C)CN2CC[C@H](O)CCC2=O)cc1 returned TDP1 cell CPT inactive and DT40 TDP1 no CPT inactive.
Screening CN(C)S(=O)(=O)c1cccc(NC(=O)CSc2nc3ccccc3[nH]2)c1 returned HT1080NT lethal inactive, ALOX12 inh inactive, IL1B secr inh -61.0, HT1080 IDH1KD tx inconclusive, TDP1 cell CPT inconclusive and DT40 TDP1 no CPT inconclusive.
`Cc1cc(N2CCCCCC2)n2nc(Cc3ccc(Cl)cc3)nc2n1` gave ALOX12 inh inactive.
For COC(=O)c1c(COc2ccc(C)nc2[N+](=O)[O-])nc2ccccc2c1-c1ccccc1 the results were ALOX12 inh inactive.
Screening CCOC(=O)C1=C(CSc2nc3ccccc3s2)NC(=O)NC1c1ccc(OC)cc1 (centres undefined) returned HT1080NT lethal inconclusive, ALOX12 inh inactive, IL1B secr inh -86, HT1080 IDH1KD tx inconclusive, TDP1 cell CPT 21µM and DT40 TDP1 no CPT 18µM.
`COc1cccc(C(=O)NCCSc2c(-c3ccc(F)cc3)[nH]c3ccccc23)c1OC` gave ALOX12 inh inactive, TDP1 cell CPT 16µM and DT40 TDP1 no CPT 13µM.
For CC(=O)N1CCN(C(=S)c2ccc(N(C)C)cc2)CC1 the results were HT1080NT lethal inactive, ALOX12 inh inconclusive, IL1B secr inh inactive, HT1080 IDH1KD tx inactive[9.24 µM], TDP1 cell CPT inactive and DT40 TDP1 no CPT inactive.
Screening O=C(NCc1ccccc1)C(C1CC1)n1c(Cc2cc(F)cc(F)c2)nc2ccccc21 (centres undefined) returned HT1080NT lethal inactive, ALOX12 inh inactive, IL1B secr inh inactive, HT1080 IDH1KD tx inactive, TDP1 cell CPT inconclusive and DT40 TDP1 no CPT 18µM.
For COc1ccccc1N1CCCc2ncc(C(=O)Nc3cccc(F)c3)cc21 the results were ALOX12 inh inactive.
For COC(=O)C1(NC(=O)CCNC(C)=O)CCCCCC1 the results were ALOX12 inh inactive.
`Cc1ccc(C(=O)Nc2cc3c(cc2SCc2ccco2)n(C)c(=O)n3C)cc1` gave ALOX12 inh 7.9µM.
`Cc1c(O)ccc(-c2n[nH]c(C(=O)O)c2-c2nc3ccccc3s2)c1O` gave HT1080NT lethal inactive, ALOX12 inh 35µM, IL1B secr inh inactive, HT1080 IDH1KD tx inactive, TDP1 cell CPT inactive and DT40 TDP1 no CPT inactive.
Screening COC(=O)c1ccc(CNCc2ccccc2)o1 returned ALOX12 inh inactive.
For COC(=O)c1ccc(CN(C)C(C)C(=O)Nc2cc(C)ccc2C)cc1 (centres undefined) the results were ALOX12 inh inactive.

Source: PubChem BioAssay (National Center for Advancing Translational Sciences (NCATS))
